Our source for the inhibition values is PubChem BioAssay.

A number with no mark means an inactive call. No rule for the calls is given here.

This assay deals with Pantothenate synthetase (Mycobacterium tuberculosis (strain ATCC 25618 / H37Rv)) (UniProt P9WIL5). Put plainly: Recombinant Mtb pantothenate synthetase (PanC) inhibitors, coupled enzyme, confirmatory (AID 375).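 Also: 0% = full reaction with vehicle and 100% = no enzyme background.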 The settings on record: coupled enzyme assay; at 10 µM, hits give high values.
Chain of Pantothenate synthetase (Mycobacterium tuberculosis (strain ATCC 25618 / H37Rv)) (P9WIL5 whole entry, looked up): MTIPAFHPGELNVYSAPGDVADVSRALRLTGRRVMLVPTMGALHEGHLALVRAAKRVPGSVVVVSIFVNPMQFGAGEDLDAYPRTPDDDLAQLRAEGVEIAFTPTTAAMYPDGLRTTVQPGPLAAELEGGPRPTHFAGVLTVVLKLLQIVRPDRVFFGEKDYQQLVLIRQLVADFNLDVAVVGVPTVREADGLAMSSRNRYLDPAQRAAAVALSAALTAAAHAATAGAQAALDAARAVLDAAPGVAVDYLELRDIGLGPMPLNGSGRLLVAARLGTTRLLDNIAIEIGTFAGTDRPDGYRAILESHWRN

As a reminder, the inhibition is the change of the read-out against control, counted positive when it falls. On to `CCOC(=O)c1cc2sccc2n1CC(=O)Nc1ccc(OC)cc1OC`, for which the inhibition was 0%.

As to `CCCCNC(=O)CSc1nc2ccc(N3CCOCC3)cc2c(=O)n1CCc1ccccc1`, the inhibition is 15%. Regarding `Cc1cc2ncc(C(=O)Nc3ccccc3)c(C)n2n1`, the inhibition is 7%.

As to `CC1(C)Cc2nc3oc4c(N(CCO)Cc5ccccc5)ncnc4c3cc2CO1`, the inhibition is 0%. Under `O=C(C1CCC(CNc2c(N3CCCCC3)c(=O)c2=O)CC1)N1CCc2ccccc2C1` (configuration not stated) stands 0%; under `Cc1cc(C(=O)CSc2nc3ccccc3[nH]2)c(C)n1C`, 12%; under `Cc1ccccc1N1CC(c2nc3ccccc3[nH]2)CC1=O` (configuration not stated), 0%. Under `COc1ccc(OCCSc2nc3ccccc3n2CC(=O)O)cc1` stands 2%; under `CCc1oc2ccccc2c1C(=O)c1cc(Br)c(O)c(Br)c1`, 0%; under `CSc1nnc2c3ccccc3n(CCc3ccccc3)c2n1`, 0%. Under `N#Cc1c(N)nc(SCc2ccncc2)c(C#N)c1-c1cccs1` stands 11%; under `CCCCc1ccc(NC(=O)c2c(C)noc2C)cc1`, 8%; under `CCN1CCN(Cc2nc3c(c(=O)[nH]c(=O)n3C)n2Cc2ccccc2Cl)CC1`, 2%. Consider `O=C(Nc1cc(Cl)ccc1Cl)c1noc2c1CCCC2`, for which the inhibition is 2%. On to `C/C(=N\O)C(=O)NCCCNCCCN(C)C`, for which the inhibition is 2%. In the case of `CCCCCCC(c1c(C)n(C)n(-c2ccccc2)c1=O)c1c(C)n(C)n(-c2ccccc2)c1=O`, the inhibition is 0%. For `O=C(COC(=O)c1ccc(S(=O)(=O)Nc2ccccc2)cc1)NCCN1C(=O)CSC1=O`, the inhibition was 0%.
